The values below come from PubChem BioAssay (EPA / NIEHS).

Molecules are shown by their SMILES. “And” between values parts separate entries of the source, which are not always exact repeats. Identical values can stand only once. More than one record can exist for a structure, and the calls need not agree. The source made the active and inactive calls. Rule for the calls: active = hit-call score of the fitted dose curve at least 0.9, where 1 is the maximum; inactive = score below 0.9.

Broadly, the AC50 is the concentration at which the activity in the assay is half-maximal.

A short description of one experiment: UKN4_HCS_LUHMES_neurite_outgrowth: University of Konstanz (UKN) Leist Lab Neurite Outgrowth Assay in human LUHMES cells (UKN4) (AID 2284206). Particulars: actives raise or lower the signal. How it is done:
UKN4_HCS_LUHMES is a cell-based, multiplexed-readout assay screening for neurite outgrowth and cell viability that uses LUHMES, a human central nervous system cell line, with measurements taken at […] after chemical dosing in a microplate: 96-well plate. UKN4, also referred to as NeuriTox, is an assay that uses LUHMES neuronal precursors as a model of dopaminergic neuronal differentiation. Following a 2-day differentiation period, cells are exposed to chemicals for 24 hr and neurite area is evaluated as a marker of neurite outgrowth using high-content imaging of cells stained with calcein AM. Cell viability is assessed using stain Hoechst H-33342.UKN4_HCS_LUHMES_neurite_outgrowth is an assay component measured from the UKN4_HCS_LHUMES assay. It is designed to make measurements of neurite outgrowth, a form of morphology reporter, as detected with Fluorescence intensity signals by HCS Fluorescent Imaging.The assay endpoint UKN4_HCS_LUHMES_neurite_outgrowth was analyzed with bidirectional fitting relative to DMSO as the negative control and baseline of activity. Using a type of morphology reporter, gain or loss-of-signal activity can be used to understand developmental effects. To generalize the intended target to other relatable targets, this assay endpoint is annotated to the neurodevelopment intended target family, where the subfamily is neurite outgrowth.
Proliferating LUHMES cells are seeded in proliferation medium for 24 hours. Day 0: Medium is changed from proliferation medium to differentiation medium. Day 2: Cell number reaches about 30-40 Mio per T175 flask. Cells are trypsinized and replated onto 96-well plates (30000 cells/well in 90 ul) in differentiation medium without cAMP and GDNF. At about 30 min - 2 hours after seeding, when cells have attached, the compounds are added (10 ul of each dilution; total volume 100 ul). Day 3: 23.5 h after toxicant treatment, cells are live-stained with H-33342 and calcein-AM and incubated for 30 min. After 24 h of treatment (including staining), the cells are imaged using a high-content microscope (Cellomics).
Take `O=S1OCC2C(CO1)C1(Cl)C(Cl)=C(Cl)C2(Cl)C1(Cl)Cl` (stereo not drawn): the concentration at half-maximal activity (AC50) was 16.3 µM (active).
Consider `O=S(=O)(O)C(F)(F)C(F)(F)C(F)(F)C(F)(F)C(F)(F)C(F)(F)C(F)(F)C(F)(F)F`, for which the concentration at half-maximal activity (AC50) is 19.1 µM (active).
Take `COP(=S)(OC)Oc1ccc([N+](=O)[O-])cc1`: the outcome was inactive.
For `CCC(C)(C)C(=O)OC1=C(c2ccc(Cl)cc2Cl)C(=O)OC12CCCCC2`, the molecule was called inactive.
On the same count and under the same terms, as for `ClC1C(Cl)C(Cl)C(Cl)C(Cl)C1Cl` (stereo not drawn), the entry is “inactive”.
In the case of `O=C(O)C(F)(F)C(F)(F)C(F)(F)C(F)(F)C(F)(F)C(F)(F)C(F)(F)F`, the AC50 was 78.1 µM (active).
Regarding `CC(C)N(C(=O)COc1nnc(C(F)(F)F)s1)c1ccc(F)cc1`, the molecule was called inactive.
Turning to `O=[N+]([O-])/N=C1\NCCN1Cc1ccc(Cl)nc1`, the call was inactive.

The next experiment can be described thus: IUF_NPC1b_proliferation_BrdU_72hr: Leibniz Research Institute for Environmental Medicine (IUF) 72-hour Neural Progenitor Cell Bromodeoxyuridine (BrdU) Proliferation Assay (NPC1b) (AID 2284207).
Conditions: not given
The essentials:
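hNPC spheres (primary, GW 16-19 fetal cortex), single sphere/well, EGF+FGF medium; 72 h compound, no renewal; BrdU pulse last 16 h; luminescent ELISA; activity vs DMSO baseline; growth-factor withdrawal as positive control.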
In the case of `O=S1OCC2C(CO1)C1(Cl)C(Cl)=C(Cl)C2(Cl)C1(Cl)Cl` (stereo not drawn), the molecule was classed as inactive.
With `CC[C@H](C)[C@H]1O[C@]2(C=C[C@@H]1C)C[C@@H]1C[C@@H](C/C=C(\C)[C@@H](O[C@H]3C[C@H](OC)[C@@H](O[C@H]4C[C@H](OC)[C@@H](O)[C@H](C)O4)[C@H](C)O3)[C@@H](C)/C=C/C=C3\CO[C@@H]4[C@H](O)C(C)=C[C@@H](C(=O)O1)[C@]34O)O2` (tested in a mixture with another compound), the half-maximal activity concentration (AC50) was 8.2 µM (active).
For the molecule `O=S(=O)(O)C(F)(F)C(F)(F)C(F)(F)C(F)(F)C(F)(F)C(F)(F)C(F)(F)C(F)(F)F`, the half-maximal activity concentration (AC50) is 12.6 µM (active) and the call was inactive.
For the molecule `COP(=S)(OC)Oc1ccc([N+](=O)[O-])cc1`, the call was inactive.
`CCC(C)(C)C(=O)OC1=C(c2ccc(Cl)cc2Cl)C(=O)OC12CCCCC2`: the result was inactive.
With `O=C(O)C(F)(F)C(F)(F)C(F)(F)C(F)(F)C(F)(F)C(F)(F)C(F)(F)F`, the AC50 was 6.45 µM (active) and 11.7 µM (active).
As for `CC(C)N(C(=O)COc1nnc(C(F)(F)F)s1)c1ccc(F)cc1`, the result was inactive.
As to `CC1(c2ccc(Oc3ccccc3)cc2)OC(=O)N(Nc2ccccc2)C1=O` (stereo not drawn), the outcome was inactive.
In the case of `O=C(O)COc1ccc(Cl)cc1Cl`, the AC50 was 50.1 µM (active).
`COP(=O)(OC)OC=C(Cl)Cl`: the molecule was called inactive.
`CC1(C)C(C=C(Cl)Cl)C1C(=O)OC(C#N)c1ccc(F)c(Oc2ccccc2)c1` (stereo not drawn): the concentration at half-maximal activity (AC50) was 8.05 µM (active).
Consider `CNC(=O)CSP(=S)(OC)OC`, for which the result was inactive.
Same read-out and setting: as for `O=[N+]([O-])/N=C1\NCCN1Cc1ccc(Cl)nc1`, the entry is “inactive”.

A further experiment is described as follows: IUF_NPC1a_proliferation_area_72hr: Leibniz Research Institute for Environmental Medicine (IUF) 72-hour Neural Progenitor Cell Proliferation Area Assay (NPC1a) (AID 2284208).
Conditions: not given
The essentials: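 Single 0.25–0.35 mm human fetal neural progenitor spheres in proliferation medium with EGF and FGF, exposed 72 h from plating without renewal at 37C, pH 7.2-7.6. Sphere area growth measured by automated phase-contrast imaging, relative to DMSO.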
Turning to `O=S1OCC2C(CO1)C1(Cl)C(Cl)=C(Cl)C2(Cl)C1(Cl)Cl` (stereo not drawn), the call was inactive.
Regarding `CC[C@H](C)[C@H]1O[C@]2(C=C[C@@H]1C)C[C@@H]1C[C@@H](C/C=C(\C)[C@@H](O[C@H]3C[C@H](OC)[C@@H](O[C@H]4C[C@H](OC)[C@@H](O)[C@H](C)O4)[C@H](C)O3)[C@@H](C)/C=C/C=C3\CO[C@@H]4[C@H](O)C(C)=C[C@@H](C(=O)O1)[C@]34O)O2` (tested in a mixture with another compound), the AC50 is 5.05 µM (active).
For `O=S(=O)(O)C(F)(F)C(F)(F)C(F)(F)C(F)(F)C(F)(F)C(F)(F)C(F)(F)C(F)(F)F`, the molecule was classed as inactive.
For `COP(=S)(OC)Oc1ccc([N+](=O)[O-])cc1`, the molecule was called inactive.
With `CCC(C)(C)C(=O)OC1=C(c2ccc(Cl)cc2Cl)C(=O)OC12CCCCC2`, the call was inactive.
On to `O=C(O)C(F)(F)C(F)(F)C(F)(F)C(F)(F)C(F)(F)C(F)(F)C(F)(F)F`, for which the result was inactive.
Consider `CC(C)N(C(=O)COc1nnc(C(F)(F)F)s1)c1ccc(F)cc1`, for which the call was inactive.
For the molecule `CC1(c2ccc(Oc3ccccc3)cc2)OC(=O)N(Nc2ccccc2)C1=O` (stereo not drawn), the AC50 is 39.6 µM (active).
Regarding `O=C(O)COc1ccc(Cl)cc1Cl`, the molecule was classed as inactive.
In the case of `COP(=O)(OC)OC=C(Cl)Cl`, the AC50 was 14.2 µM (active).
As for `CC1(C)C(C=C(Cl)Cl)C1C(=O)OC(C#N)c1ccc(F)c(Oc2ccccc2)c1` (stereo not drawn), the molecule was classed as inactive.
As for `CNC(=O)CSP(=S)(OC)OC`, the call was inactive.
In the case of `O=[N+]([O-])/N=C1\NCCN1Cc1ccc(Cl)nc1`, the call was inactive.

The next experiment can be described thus: IUF_NPC1_viability_72hr: Viability Assessment at 72 hours in the Leibniz Research Institute for Environmental Medicine (IUF) Neural Progenitor Cell Proliferation Assay (NPC1) (AID 2284209).
Conditions: not given
The essentials: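 Each well receives one 0.3 mm progenitor sphere from fetal brain cortex; test chemical is added at plating and left three days. Viability comes from alamar blue fluorescence, multiplexed with LDH and BrdU readouts in the same well.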
As to `O=S1OCC2C(CO1)C1(Cl)C(Cl)=C(Cl)C2(Cl)C1(Cl)Cl` (stereo not drawn), the AC50 is 2.63 µM (active).
`CC[C@H](C)[C@H]1O[C@]2(C=C[C@@H]1C)C[C@@H]1C[C@@H](C/C=C(\C)[C@@H](O[C@H]3C[C@H](OC)[C@@H](O[C@H]4C[C@H](OC)[C@@H](O)[C@H](C)O4)[C@H](C)O3)[C@@H](C)/C=C/C=C3\CO[C@@H]4[C@H](O)C(C)=C[C@@H](C(=O)O1)[C@]34O)O2` (tested in a mixture with another compound): the call was inactive.
As to `O=S(=O)(O)C(F)(F)C(F)(F)C(F)(F)C(F)(F)C(F)(F)C(F)(F)C(F)(F)C(F)(F)F`, the outcome was inactive.
As for `COP(=S)(OC)Oc1ccc([N+](=O)[O-])cc1`, the outcome was inactive.
On to `CCC(C)(C)C(=O)OC1=C(c2ccc(Cl)cc2Cl)C(=O)OC12CCCCC2`, for which the call was inactive.
For `O=C(O)C(F)(F)C(F)(F)C(F)(F)C(F)(F)C(F)(F)C(F)(F)C(F)(F)F`, the outcome was inactive.
For `CC(C)N(C(=O)COc1nnc(C(F)(F)F)s1)c1ccc(F)cc1`, the outcome was inactive.
Regarding `CC1(c2ccc(Oc3ccccc3)cc2)OC(=O)N(Nc2ccccc2)C1=O` (stereo not drawn), the molecule was classed as inactive.
In the case of `O=C(O)COc1ccc(Cl)cc1Cl`, the result was inactive.
Consider `COP(=O)(OC)OC=C(Cl)Cl`, for which the AC50 is 91.4 µM (active).
`CC1(C)C(C=C(Cl)Cl)C1C(=O)OC(C#N)c1ccc(F)c(Oc2ccccc2)c1` (stereo not drawn): the molecule was classed as inactive.
For the molecule `CNC(=O)CSP(=S)(OC)OC`, the result was inactive.
With `O=[N+]([O-])/N=C1\NCCN1Cc1ccc(Cl)nc1`, the result was inactive.
